SIRT5 inh: sirtuin-5 (human) deacylase inhibition. Purified SirT5, succinyl-peptide AMC, trypsin-coupled fluorescence. 330,000 tested, 1.1% active. inhibition, % at 15 µM. AID 652115. Q9NXA8; in the data active = inhibition above about 15%
ERAP1 inh: inhibitors of human ERAP1 aminopeptidase. Q9NZ08. recombinant ERAP1, Leu-AMC fluorescence, 60 min. 340,000 tested, 0.15% active. inhibition, % at 10.7 µM;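 active = mean replicate inhibition of at least 30%, or all replicates individually reaching that 30% level; inactive = mean below 30% and not every replicate reaching it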
Casp6 inh: caspase-6 (human) enzyme inhibition | P55212 | purified caspase-6, Z-VEID-R110 cleavage fluorescence | inhibition, % at 12.5 µM | 350,000 tested, 0.53% active | AID 686996;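 active = mean inhibition across replicates at least about 35%, with every replicate also reaching that limit, limit read from the data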
Target sequence (P55212 24-179 limits assumed): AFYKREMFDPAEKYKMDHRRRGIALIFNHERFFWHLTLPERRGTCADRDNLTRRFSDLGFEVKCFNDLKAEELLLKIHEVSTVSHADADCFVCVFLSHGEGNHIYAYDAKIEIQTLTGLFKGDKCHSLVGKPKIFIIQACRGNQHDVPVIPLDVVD
Target sequence (P55212 194-293 limits assumed): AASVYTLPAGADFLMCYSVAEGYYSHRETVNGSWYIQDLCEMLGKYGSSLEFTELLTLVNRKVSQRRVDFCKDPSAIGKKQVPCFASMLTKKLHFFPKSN
FGF22 binding: binders of recombinant human FGF22 by thermal shift; Q9HCT0; SYPRO orange fluorescence; percent of sucrose octasulfate shift, DMSO zero; activity (Tm shift, normalised), % at 9.99 µM; 340,000 tested, 1.5% active; AID 651658;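 active = mean Tm shift, scaled 0 neutral to 100 positive control, at about 1.3% or above, every replicate too, limit read from the data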
Each line names hits and unclear results; the compound was inactive in the other large screens. Compounds with a hit are over-represented: about 3.1% of the library has one in this group of screens.

O=C(Nc1ccc(F)cc1)N[C@H]1CC[C@H](CCNS(=O)(=O)c2ccccc2F)O[C@@H]1CO	none
O=C(O)c1ccccc1OC(=O)C12CC3CC(CC(C3)C1)C2	FGF22 binding 43
CS(=O)(=O)c1ccc(Cl)c(NC(=O)COC(=O)CNC(=O)c2ccccc2)c1	FGF22 binding 43.7
CC(C)CCN1CCN(Cc2cccs2)CC1CCO (stereo not given)	FGF22 binding 43
S=c1[nH]cc(-c2ccccc2)n1-c1cccc(Cl)c1	Casp6 inh 55.4
CN(CC(=O)Nc1cccc(F)c1)C(=O)Cn1c(=O)cnc2ccccc21	none (no result: FGF22 binding)
CCC[C@@H](CN1CCC[C@H]1CN1C(N)=NC[C@@H]1Cc1ccccc1)N1C[C@@H](Cc2ccccc2)N(CCc2ccc(Cl)c(Cl)c2)C1=N	Casp6 inh 44.7 (no result: SIRT5 inh, FGF22 binding)
C=CCNC(=O)CCc1nnc(C2(c3ccc(Cl)cc3)CCC2)o1	none
COCCn1c(-c2ccc(-c3ccc([N+](=O)[O-])cc3Br)o2)nc2c1c(=O)[nH]c(=O)n2CC(C)C	SIRT5 inh 15 (no result: Casp6 inh)
COc1cccc(S(=O)(=O)Nc2ccc3c(c2)OC[C@H](C)NC[C@@H](C)[C@H](OC)CN(C)C3=O)c1	none
C[C@@H]1CN([C@H](C)CO)S(=O)(=O)c2ccc(C#CC(C)(C)O)cc2O[C@@H]1CN(C)Cc1ccc(F)cc1	none
CCCC(=O)Nc1ccc2c(c1)C(=O)NC2=O	none
COCC(=O)N(C)C[C@H]1Oc2ncc(C3=CCCCC3)cc2C(=O)N([C@H](C)CO)C[C@H]1C	none
Cc1ccc(NC(=O)CCC(=O)NNC(=O)COc2ccccc2)c(C)c1	Casp6 inh 41
Cc1cccc(NC(=O)c2nc[nH]c2C(=O)NC[C@H](C)O)c1	SIRT5 inh 26.8
COc1ccccc1NC(=O)N[C@@H]1CC[C@@H](CCNS(=O)(=O)c2ccccc2)O[C@H]1CO	none
C[C@@H]1CN([C@@H](C)CO)C(=O)c2cc(-c3ccncc3)cnc2O[C@H]1CN(C)Cc1cccnc1	none
CCCn1c(CN2CCN(C(=O)OCC)CC2)nc2cc(NC(=O)C(C)C)ccc21	none
C[C@@H]1CN([C@@H](C)CO)C(=O)Cc2cc(NS(=O)(=O)c3ccc(Cl)cc3)ccc2O[C@H]1CN(C)S(C)(=O)=O	none
CCCOc1cc2c(C#N)c(N3CCCC3)nc(N)c2c(N)n1	Casp6 inh 38.7
CCC(=O)N1[C@H](CO)[C@@H]2c3ccccc3N(C(=O)c3ccc4c(c3)OCO4)C[C@@H]21	none
O=C(NCc1ccccn1)[C@@H]1[C@@H](CO)[C@@H]2Cn3c(cccc3=O)[C@@H]2N1CCc1ccccc1	SIRT5 inh 16
CN(C)CC#Cc1ccc([C@@H]2[C@@H](CO)N3C(=O)CN(C(=O)Cc4cccnc4)C[C@@H]23)cc1	none (no result: FGF22 binding)
Cc1ccccc1C1=C/C(=C(\SS/C(C(=O)c2ccc(OCC(=O)O)c(Cl)c2Cl)=C2\C=C(c3ccccc3C)SS2)C(=O)c2ccc(OCC(=O)O)c(Cl)c2Cl)SS1	SIRT5 inh 69, Casp6 inh 46
COc1ccc(S(=O)(=O)N(C)C[C@H]2Oc3ccc(NS(=O)(=O)c4ccccc4)cc3C(=O)N([C@@H](C)CO)C[C@@H]2C)cc1	none (no result: SIRT5 inh, ERAP1 inh, Casp6 inh)
CCc1ccccc1NC(=O)CCN1C(=O)C2C3CCC(C3)C2C1=O (stereo not given)	FGF22 binding 44
CCN(C(=O)CSc1nnc(-c2ccccc2Br)o1)C1CCS(=O)(=O)C1 (stereo not given)	none (no result: SIRT5 inh)
COc1ccc(NC(=O)c2ccc(NC(=O)c3cccs3)cc2)cc1	none
CCCN(C)C[C@H]1Oc2cc(-c3ccccc3OC)ccc2S(=O)(=O)N([C@@H](C)CO)C[C@H]1C	none
CCOc1ccc(NC(=O)CCS(=O)(=O)c2ccc(Br)cc2)cc1	Casp6 inh 65.6
Cc1ccc(S(=O)(=O)N2CCN(C(=O)c3cccc(-n4cccc4)c3)CC2)cc1	none
CC(C)C#Cc1ccc2c(c1)O[C@@H](CN(C)Cc1ccccn1)[C@@H](C)CN([C@H](C)CO)S2(=O)=O	none
COc1ccc(S(=O)(=O)Nc2ccc3c(c2)C(=O)N([C@@H](C)CO)C[C@@H](C)[C@H](CN(C)S(=O)(=O)c2cccs2)OCCCC[C@H](C)O3)cc1	none
O=C1C(=Cc2cn(-c3ccccc3)nc2-c2ccc(OCc3ccccc3)cc2)SC(=S)N1CCS(=O)(=O)O	Casp6 inh 75
CN(Cc1cn(C)nc1-c1ccc(Oc2ccccc2)cc1)Cc1cnc2ccccn12	none
C[C@@H]1CN([C@H](C)CO)S(=O)(=O)c2ccc(/C=C/c3ccccc3)cc2O[C@H]1CN(C)C(=O)Nc1cc(F)ccc1F	SIRT5 inh 23
Cc1cc(NS(=O)(=O)c2ccc(NC(=O)COc3ccccc3[N+](=O)[O-])cc2)no1	Casp6 inh 74
C[C@@H]1CN([C@@H](C)CO)C(=O)c2cc(-c3ccccc3F)cnc2O[C@@H]1CN(C)C(=O)CN(C)C	none
COc1cccc(C(=O)OCCCN(C)C)c1	SIRT5 inh 15.5
Cc1csc(NC(=O)Cc2ccccc2[N+](=O)[O-])n1	SIRT5 inh 17
